The text below walks through data of PubChem BioAssay (NCI).

This is part of a sample that, as a whole, favours compounds with a hit. Of some 83,000 tested, about 20% had one in any assay.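 Growth was measured after 48 h exposure to one concentration of compound in 96-well plates. Values under 10 count as active.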 A number with no mark means an inactive call. Activity calls are given as the source filed them.

Holding throughout (test): NCI-60 one-dose screen, 48 h (100 = growth as untreated, 0 = no growth, -100 = all killed)
The test system of one test is HCT-15 colon. The conditions noted are these: 10 µM unless noted.
The next test relates to HT29 colon. The conditions noted are these: 10 µM unless noted.
A further test concerns SNB-75 CNS. The conditions noted are these: 10 µM unless noted.
The next test concerns SNB-19 CNS. The conditions noted are these: 10 µM unless noted.
A further test relates to U251 CNS. The following applies: 10 µM unless noted.
A further test relates to PC-3 prostate. The conditions noted are these: 10 µM unless noted.
The next test has as its system SK-MEL-5 melanoma. The conditions noted are these: 10 µM unless noted.
Another test relates to UACC-62 melanoma. The following applies: 10 µM unless noted.
A further test has as its system LOX IMVI melanoma. The following applies: 10 µM unless noted.
A further test deals with SK-MEL-28 melanoma. The following applies: 10 µM unless noted.
For another test, the system named is SK-MEL-2 melanoma. The following applies: 10 µM unless noted.
A further test concerns EKVX NSCLC. The conditions noted are these: 10 µM unless noted.
Another test concerns SN12C renal. The conditions noted are these: 10 µM unless noted.
In another test the test system is UO-31 renal. The conditions noted are these: 10 µM unless noted.
The next test concerns TK-10 renal. The following applies: 10 µM unless noted.
The next test relates to ACHN renal. The following applies: 10 µM unless noted.
Another test deals with CAKI-1 renal. The conditions noted are these: 10 µM.
The subject of the next test is CCRF-CEM leukemia. The following applies: 10 µM unless noted.
In the next test the test system is MOLT-4 leukemia. The following applies: 10 µM unless noted.

`COc1cc(C(=O)C[n+]2ccc3ccccc3c2)cc(OC)c1OC`: the growth in the test with HCT-15 colon is 98%; in the test with HT29 colon it was 95.2%; with SNB-75 CNS, 90%; with SNB-19 CNS, 93.5%; in the test with U251 CNS, 98.3%; in the test on PC-3 prostate, 88.8%. For the same molecule, the growth in the test with SK-MEL-5 melanoma was 99.8%; in the test with UACC-62 melanoma, 91.4%; in the test on LOX IMVI melanoma it was 97.4%; in the test with SK-MEL-28 melanoma, 106%; in the test on SK-MEL-2 melanoma, 102%; in the test on EKVX NSCLC, 98.6%. For the same molecule, the growth in the test with SN12C renal was 90.4%; in the test with UO-31 renal, 94.2%; with TK-10 renal, 112%; in the test on ACHN renal, 106%; with CAKI-1 renal it was 92.6%; in the test on CCRF-CEM leukemia it was 97%. The growth with MOLT-4 leukemia is 106%.

`NS(=O)(=O)c1ccc(Nc2nc(N/N=C/c3ccc([N+](=O)[O-])cc3)nc(Nc3ccccc3)n2)cc1`: the growth with HCT-15 colon was 86.5%; in the test on HT29 colon, 24.6%; with SNB-75 CNS, 45.4%; in the test with SNB-19 CNS it was 20.4%; in the test on U251 CNS it was 18.2%; in the test with PC-3 prostate, 50.2%. Besides, the growth in the test on SK-MEL-5 melanoma was 32.3%; in the test on UACC-62 melanoma, 45.1%; in the test on LOX IMVI melanoma, -20.6% (active); with SK-MEL-28 melanoma, 35.2%; with SK-MEL-2 melanoma it was 18.2%; in the test with EKVX NSCLC, 83.7%. In addition, the growth in the test on SN12C renal is 27.4%; in the test with UO-31 renal, 81.9%; in the test with TK-10 renal, 93.8%; in the test with ACHN renal it was 82.6%; with CAKI-1 renal it was 50.6%; in the test on CCRF-CEM leukemia it was 11.8%. In addition, in the test with MOLT-4 leukemia, the growth was 11.9%.

Consider `CCOC(=O)c1c(NCC(=O)Nc2cccc([N+](=O)[O-])c2)sc2c1CCCC2`, for which the growth in the test on HCT-15 colon is -42.4% (active); in the test on HT29 colon it was -71.5% (active); in the test on SNB-75 CNS, -48.6% (active); in the test with SNB-19 CNS, -17.3% (active); in the test on U251 CNS, -26.5% (active); in the test with PC-3 prostate, -34% (active). Also, the growth in the test on SK-MEL-5 melanoma is -98.4% (active); in the test with UACC-62 melanoma it was -90.3% (active); in the test with LOX IMVI melanoma it was -73% (active); in the test with SK-MEL-28 melanoma, -80.2% (active); in the test on SK-MEL-2 melanoma, -43.2% (active); in the test on EKVX NSCLC, -22.7% (active). For the same molecule, the growth in the test with SN12C renal is -28.9% (active); in the test with UO-31 renal, -17.7% (active); with TK-10 renal it was -33.2% (active); in the test with ACHN renal, -60.9% (active); in the test on CAKI-1 renal, -20.2% (active); with CCRF-CEM leukemia it was 8.8% (active). Moreover, the growth in the test on MOLT-4 leukemia is 5.22% (active).

Turning to `CCCCCCNC(=O)Oc1ccc(/C(=C(\C)c2ccc(Cl)cc2)c2ccc(OCCN(C)C)cc2)cc1`, the growth with HCT-15 colon is 7.58% (active); with HT29 colon, 5.99% (active); with SNB-75 CNS, 75.8%; with SNB-19 CNS it was 60.8%; in the test on U251 CNS it was 46%; in the test on PC-3 prostate it was 56%. The growth with SK-MEL-5 melanoma is 47.9%; in the test on UACC-62 melanoma it was 84.7%; in the test on LOX IMVI melanoma, -67.8% (active); with SK-MEL-28 melanoma, 75%; with SK-MEL-2 melanoma it was 98%; in the test on EKVX NSCLC, 60.5%. Further, the growth with SN12C renal is 69.9%; with UO-31 renal, 43.6%; in the test with TK-10 renal, 88.9%; in the test on ACHN renal, 71.5%; in the test with CAKI-1 renal, 70.4%; in the test on CCRF-CEM leukemia, 36%. Besides, the growth with MOLT-4 leukemia was 13.4%.

For the molecule `COc1ccc(Cn2cc3c(c2-c2ccccc2)CCCc2cnoc2-3)cc1`, the growth in the test on HCT-15 colon was 32.5%; in the test on HT29 colon, 20.4%; in the test with SNB-75 CNS it was 51.2%; in the test with SNB-19 CNS it was 61%; in the test with U251 CNS it was 57.7%; in the test on PC-3 prostate, 60%. In addition, the growth with SK-MEL-5 melanoma is 50.1%; in the test with UACC-62 melanoma it was 42.7%; in the test with LOX IMVI melanoma, 53.5%; in the test on SK-MEL-28 melanoma, 62%; in the test with SK-MEL-2 melanoma, 80.2%; with EKVX NSCLC it was 69.2%. Moreover, the growth in the test on SN12C renal was 79.8%; with UO-31 renal it was 57.1%; in the test on TK-10 renal, 91.8%; in the test on ACHN renal, 58.9%; in the test on CAKI-1 renal, 46.1%; with CCRF-CEM leukemia it was 61.3%. Also, in the test with MOLT-4 leukemia, the growth is 61.7%.

As to `NC(=O)C(=Cc1ccc(Cl)cc1)C(N)=O`, the growth in the test with HCT-15 colon was 36.6%; in the test on HT29 colon it was 77.4%; in the test on SNB-75 CNS it was 62.4%; in the test with SNB-19 CNS, 77.9%; in the test on U251 CNS, 68.7%; with PC-3 prostate, 70.4%. In addition, the growth is 95.4% in the test with SK-MEL-5 melanoma; 85.3% with UACC-62 melanoma; 57.4% in the test on LOX IMVI melanoma; 70% with SK-MEL-28 melanoma; 87.3% with SK-MEL-2 melanoma; 59.8% with EKVX NSCLC. Besides, the growth in the test on SN12C renal is 45.3%; in the test with UO-31 renal, 57.6%; in the test on TK-10 renal, 67.9%; with ACHN renal, 59.4%; in the test with CAKI-1 renal, 49.2%; in the test on CCRF-CEM leukemia, 57%. In the test on MOLT-4 leukemia, the growth is 74.6%.

For the molecule `CCOC(=O)C1=C(C)Nc2nc3ccccc3n2C1c1ccccc1` (stereo not drawn), the growth in the test with HCT-15 colon was 90.8%; in the test on HT29 colon, 97.9%; in the test on SNB-75 CNS, 99.1%; in the test on SNB-19 CNS it was 97.8%; with U251 CNS, 101%; in the test on PC-3 prostate, 97.7%. Further, the growth with SK-MEL-5 melanoma is 99.3%; in the test with UACC-62 melanoma, 85.7%; in the test on LOX IMVI melanoma it was 90.4%; in the test with SK-MEL-28 melanoma it was 109%; in the test on SK-MEL-2 melanoma it was 102%; with EKVX NSCLC, 94.4%. The growth in the test on SN12C renal is 92.9%; in the test with UO-31 renal, 84.9%; in the test on TK-10 renal it was 114%; in the test on ACHN renal it was 73.7%; in the test on CAKI-1 renal, 90.6%; in the test with CCRF-CEM leukemia it was 94%. For the same molecule, the growth with MOLT-4 leukemia is 97.8%.
